From ChEMBL document CHEMBL4513216, “Probing the Open Global Health Chemical Diversity Library for Multistage-Active Starting Points for Next-Generation Antimalarials” (ACS Infect Dis, 2020)
Hit rate of the full screen: of about 65,000 compounds, about 2,100 (3.2%) showed an effect of 50% or more. The median lay at about -52%. This excerpt belongs to a sample that is enriched for strong results.

What follows are molecules tested on Plasmodium falciparum (assay: Screen against P. falciparum Asexual Blood Stage (ABS), at 5uM). Conditions: tested at 5 uM.
Format: functional, Dd2

Structure (SMILES) | INHIBITION [%]
O=C(NC1CCC1)[C@@H]1C[C@@H]2CCN(Cc3cccs3)C[C@@H]2O1 | -168
Cc1cc2cc(CNC3CCN(CC(=O)N(C)C)CC3)oc2cc1C | -159
CN(C)C(=O)CC1CC2(CCNCC2)c2cc(F)ccc21 (configuration not stated) | -22.3
Cc1nn(C)c(C)c1CNCc1cccnc1N1CCOCC1 | -43.9
O=C(C1=CCCC1)N1CCO[C@H]2[C@@H](Oc3ccccn3)CC[C@@H]21 | -51.5
CC(C)OCCN1CCC(Nc2ncccn2)CC1 | -102
Cc1ccc(S(=O)(=O)N2C[C@H]3C[C@H](NC(=O)c4cc[nH]n4)[C@H]3C2)cc1 | -17.3
Cn1cc(CN2CCOC(c3cccc(-c4cncnc4)n3)C2)cn1 (configuration not stated) | -54.2
O=C(CCc1ccccc1)NCC1CCN(Cc2cccs2)CC1 | -7.73
CNC(=O)[C@H]1C[C@H]2CN(C(=O)NC(C)C)C[C@@H]1O2 | -50
CC(C)(CNc1cccc(Cl)c1)NC(=O)C1CCCN(CC(N)=O)C1 (configuration not stated) | -34.6
CCC1CN(CC(=O)NCCN2CCCC2)c2ccccc2S1 (configuration not stated) | 63.8
COCC(=O)N1C[C@@H]2CCCO[C@@H]2[C@H](N(C)Cc2ccco2)C1 | -22.6
Cn1nc(C2CCCN(Cc3ccc(F)cc3F)C2)c2nccnc21 (configuration not stated) | -79
Clc1cccc(C[C@@H]2NCCC[C@@H]2Nc2ccccc2)c1 | 88.7
COc1ccccc1Cc1nnc(SCCS(C)(=O)=O)o1 | -75.9
O=C1Nc2ccccc2CN(CC2CC2)C12CCNC2 (configuration not stated) | -2.03
CC(C)n1nc(CN2CCOCC2)c2c1CN(C(=O)c1ccno1)C2 | -44.4
N#CCCNC(=O)CN1CC(n2cccn2)C1 | -21.3
CN1[C@@H]2CC[C@H]1CN(C(=O)c1nnc3n1CCCCC3)CC2 | -58.6
Cc1cc(O)c(OCC(=O)Nc2nc3c(s2)CCCCC3)cn1 | -94.4
COCC(=O)N1CCC2(C1)c1ccccc1S(=O)(=O)N2C (configuration not stated) | -58.6
CNc1nccnc1C1CN(C(=O)c2c[nH]cn2)CCO1 (configuration not stated) | -87.7
CN(C)c1nccc(N2CCO[C@H]3CN(Cc4nccn4C)C[C@H]32)n1 | -73.7
Cc1nccc(NCc2cncc3c2CCN(S(C)(=O)=O)C3)n1 | -102
Cc1ccccc1C(=O)N1C[C@@H]2C(CN(C)CCc3ccccn3)[C@@H]2C1 (some centres not stated) | -14.6

Structure (SMILES) | INHIBITION [%]
Cc1cc(C2CCCN(CC(=O)N3CCCc4ccccc43)C2)n[nH]1 (configuration not stated) | -8.74
OCCC1CN(c2nc(-c3ccncc3)nc3c2CCNCC3)CCO1 (configuration not stated) | -97.5
CCOCC(O)CN1CCN(C(=O)C2CCCCC2)CC1 (configuration not stated) | -108
Cn1nc(COc2cccnc2)c2c1CCN(c1ncccn1)C2 | -42.9
CCN(CC)C(=O)CN1CCC2(C=Cc3cc(Cl)c(C)cc3O2)CC1 | 49.3
Cc1cc2n(n1)CCN(c1nc(N(C)C)nc3c1CCNC3)C2 | 57.8
CC(C)N1CCC(CNC(=O)COc2ccc(F)cc2F)C1 (configuration not stated) | 53.3
CC(C)CCc1nc(CNCC2CCCN2c2cccnn2)cs1 (configuration not stated) | 67.4
Cn1cc([C@@H]2CN(S(=O)(=O)c3ccccc3F)C[C@H]2N)c2ccncc21 | 63.4
CN(C)c1cc(C(=O)N2CCCCC2)ccn1 | -78.5
CSCCN1CCC(NC(=O)c2cccc(C3CCCNC3)c2)CC1 (configuration not stated) | -131
O=C1CN(c2ccc(CNc3cncc(-n4cccn4)n3)cc2)CCN1 | 52
Cc1c(C(=O)NCC(C)C)nnn1-c1cccc2c1CCN(C)C2 | 26.2
Cc1ccccc1-c1cc(C(=O)N2CCCC(n3ccnc3C)C2)[nH]n1 (configuration not stated) | -29.5
CN(Cc1ccccc1)CC(O)Cn1cnc2sccc2c1=O (configuration not stated) | 62.1
CCn1cc(CNCC(c2ccc(Cl)cc2)n2cccn2)cn1 (configuration not stated) | 60.8
Cc1nccn1CCC1CCCCN1Cc1ccc2c(c1)OCCO2 (configuration not stated) | 46.4
CCS(=O)(=O)N1CCc2c(cccc2NC(=O)NCCO)C1 | -14.1
CCC1CN(C(=O)NCc2cccnc2-n2cccn2)CCO1 (configuration not stated) | -88.4
CN(Cc1ccco1)C(=O)C1CCCc2ccccc21 (configuration not stated) | -142
NC(=O)c1cn2cc(-c3ccccc3Cl)n(CC3CC3)c(=O)c2n1 | -27.5
c1ccc(-c2nnc3n2CCN(Cc2ccc4c(c2)OCCO4)C3)cc1 | 58.5
CN(Cc1ccccc1)CC(O)Cn1cnc2ccsc2c1=O (configuration not stated) | 19
FC(F)(F)C1CCCn2c(CNCc3ccco3)nnc21 (configuration not stated) | -67
CCc1cc(=O)[nH]c(-n2nc(C3CC3)cc2NC(=O)C2CC2)n1 | -66.5
Cc1ncsc1C(=O)N1CCN(CCC(C)C)CC1 | -64.6

Structure (SMILES) | INHIBITION [%]
CCc1noc(C2CCCCN2C(=O)c2cc(C)oc2C)n1 (configuration not stated) | -14.9
OC1(CNCc2cnc(N3CCOCC3)nc2)CCCCC1 | -74.5
Cc1cnc(N2C[C@@H]3[C@@H](C2)OCC(=O)N3CCN(C)C)nc1 | -122
Cc1ncc(-c2ccnc(N3CCC[C@@H]3CO)n2)c(-c2cccnc2)n1 | -23.8
Cc1cc(N2CCC3(CCCN(CCO)C3=O)C2)nc2ccccc12 (configuration not stated) | 19.1
c1ccc(CCNc2cccc(C3CCCNC3)n2)cc1 (configuration not stated) | 66.8
Cc1nnc2n1CCN(CCS(=O)(=O)c1ccc(Cl)cc1)C2 | -194
c1ccc(N2CCOC3(CCCN(c4ncccn4)C3)C2)nc1 (configuration not stated) | -101
O=C(NCCc1ccn(-c2ccccc2)n1)N1CCSCC1 | -122
Cn1ccnc1CN1CCC(Cn2cc(-c3ccccc3)nn2)CC1 | 24.5
CC(O)CN1CCC(CNCc2cccc(OC(C)C)c2)CC1 (configuration not stated) | 62.4
CCOc1ccc(C(=O)Nc2c(C)nc3ccccn3c2=O)cc1 | -144
Cc1nn(C)c(C)c1NC(=O)c1cccc(CN2CC[C@H](O)C2)c1 | -133
CCc1nc(C)sc1CNC1CCN(Cc2ccccc2)C1 (configuration not stated) | -2.57
CCC(CNC1CCN(C(C)=O)CC1)Oc1ccccc1Cl (configuration not stated) | 48.8
CO[C@H]1CN(Cc2cc(Cn3cncn3)c(C)cc2C)CC[C@H]1N | -28.2
Cc1csc(N2CCCN(C3Cc4ccccc4C3)CC2)n1 | -1.32
Cc1cc(N2CCCC(O)(CN(C)C)CC2)nc(-c2ccccc2)n1 (configuration not stated) | 57.4
Cc1ncnc(N2CCCN(c3nc4ccccc4s3)CC2)c1C | -442
O=C(CCCNC(=O)c1cnccn1)Nc1ncc[nH]1 | -63.2
CCC(=O)N1CCC2(CC1)COCCN2Cc1ccc(F)cc1 | -31.7
Fc1ccccc1CN1CCCC(NC2CCOCC2)C1 (configuration not stated) | -11.9
CC(=O)Nn1ccc2c(nnc3c(-c4ccccc4)cnn32)c1=O | -65.6
O=C1CCCN1Cc1ncn2c1CN(C(=O)N1CCCC1)CCC2 | -29.5
Cn1cnnc1CNC(=O)C1CCCN(Cc2cccc(F)c2)C1 (configuration not stated) | -141
Cn1nc(CN2CCC(c3ccncc3)CC2)c2c(Cl)cccc21 | -14.6

Structure (SMILES) | INHIBITION [%]
CC(C)N(C)C(=O)c1ccc(CNc2ccncc2Cl)cc1 | 24.6
CC(Cn1cccn1)NCc1ccc(OCc2ccncc2)cc1 (configuration not stated) | -96.3
CCCn1ncc(-c2ccnc(NC3CCSC3)n2)c1C (configuration not stated) | -10.1
Cc1cnc(N2CCc3c(c(COc4cncnc4)nn3C)C2)nc1 | -95
CC(NC(=O)CSCC(N)=O)c1ccc(Oc2ccccc2)cc1 (configuration not stated) | -25.1
COc1cccc2c1OCC(C(=O)NCc1ncc3c(n1)CCC3)C2 (configuration not stated) | -33
Cc1ccc(C(=O)N2C[C@H]3CCC[C@@]3(COc3ccccn3)C2)nc1 | 9.4
COc1ccc(CCN2CCCC(CN(C)Cc3[nH]cnc3C)C2)cc1 (configuration not stated) | -4.52
COCCN1C[C@@H]2[C@@H](OC)CCN(Cc3cccs3)[C@@H]2C1 | 66.1
Cc1cc(C(=O)N2CCc3nc(N4CCOCC4)nc(C)c3C2)c(C)o1 | -39.6
CC1CCCN(Cc2ccc(C(N)=O)cc2)C1 (configuration not stated) | -118
COc1c(CNCc2ccc(N(C)C)nc2)c(C(C)C)nn1C | -79
Cc1noc([C@@H]2C[C@H]3OCC[C@H]3N(Cc3sccc3C)C2)n1 | -15.2
O=c1[nH]c(NC2CCCC2)nc2nccc(-c3ccsc3)c12 | 68.5
Cn1cc(C[C@H]2[C@H](O)CCN2C(=O)c2ccsc2)cn1 | -51.7
COCCN1C[C@@H]2CN(c3ncc(F)cn3)C[C@@H]2C1=O | -65.7
Fc1cccc(C(NCc2ncc[nH]2)c2ccccc2)c1 (configuration not stated) | 69.1
CC1CCCN(CCNC(=O)c2ccn(-c3cccc(F)c3)n2)C1 (configuration not stated) | 68
CC(C)(C)C1CCC(NCCN2CCOCC2)CC1 (configuration not stated) | 56.3
CN(C)CCN(C)S(=O)(=O)Cc1ccc(Br)cc1 | 63.7
Cc1ccccc1SC1CCN(C(=O)CCCS(N)(=O)=O)CC1 | -124
Cc1noc(C)c1CN1CCC2(CCN(Cc3cccc(F)c3)CC2)C1 | 67.9
Cc1cccc(C(=O)N2CCC3(CC2)CC(c2cnn(C)c2)CO3)c1 (configuration not stated) | -85.1
O=C(Nc1cccc(Cl)c1)c1nn(C2CCS(=O)(=O)C2)c2c1CCCC2 (configuration not stated) | 25.4
